Data taken from PubChem BioAssay AID2316 (Broad Institute, 2010).
The whole screen tested about 29,000 compounds, of which fewer than 10 were called active. The rule behind the calls is not given here. A selection follows.

assay: reversal of PD-1 mediated T-cell inhibition, primary screen, luminescence, primary human CD4 T cells, PD-L1 beads (AID 2316); details: CellTiter-Glo 96 h, active compounds read high;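 note: 0% = median vehicle wells and 100% = positive control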

SMILES | activation
COc1ccc(N2C(=O)CC(SCC(=O)Nc3ccccc3F)C2=O)cc1 (stereo not given) | 1.75% (inactive)
COc1ccc(C)cc1S(=O)(=O)N(C)CC(=O)Nc1ccc(Br)cc1F | 1.42% (inactive)
Cc1ccc(S(=O)(=O)Nc2ccc3c(c2)C(=O)N([C@H](C)CO)C[C@H](C)[C@@H](CN(C)C(=O)Nc2ccc4c(c2)OCO4)OCCCC[C@@H](C)O3)cc1 | 0.503% (inactive)
CCCCn1c(O)c(C#N)c(C)cc1=O | 1.29% (inactive)
Cc1ccc(-c2csc3ncn(CC(=O)Nc4ccc(F)c(Cl)c4)c(=O)c23)cc1C | -0.0295% (inactive)
COc1ccc(NC(=O)N(C)C[C@@H]2OCCCC[C@@H](C)Oc3ccc(N(C)C)cc3C(=O)N([C@H](C)CO)C[C@@H]2C)cc1 | 0.076% (inactive)
O=S(=O)(c1ccc(Cl)cc1)c1nc(-c2ccccc2F)oc1NCCN1CCOCC1 | -0.673% (inactive)
NC(=O)c1c(NC(=O)c2cnn3c(C(F)F)cc(-c4ccccc4)nc23)sc2c1CCCC2 | -5.98% (inactive)
C[C@@H]1CN([C@H](C)CO)C(=O)c2cc(NC(=O)Cc3cn(C)c4ccccc34)ccc2O[C@H]1CN(C)S(C)(=O)=O | -1.87% (inactive)
Cc1ccc(S(=O)(=O)Nc2cccc3c2O[C@@H](CN(C)C(=O)Nc2ccccc2)[C@H](C)CN([C@@H](C)CO)C3=O)cc1 | 2.15% (inactive)
COc1ccc(S(=O)(=O)N(C)C[C@H]2Oc3ccc(NS(=O)(=O)c4c(C)noc4C)cc3CC(=O)N([C@@H](C)CO)C[C@H]2C)cc1 | -0.136% (inactive)
COc1ccc(NC(=O)CSc2nc(-c3cccs3)cc(-c3ccsc3)c2C#N)cc1OC | -6.31% (inactive)
O=C(CCc1nc(-c2ccccc2Cl)no1)Nc1ccc(Cl)c(Cl)c1 | 1.17% (inactive)
C=CCSc1nc(N)cc(=O)[nH]1 | 0.998% (inactive)
C[C@@H]1CN([C@H](C)CO)C(=O)Cc2cc(NS(=O)(=O)c3ccc(Cl)cc3)ccc2O[C@H]1CN(C)S(=O)(=O)c1cccs1 | -2.73% (inactive)
O=C(c1ccc(Cl)cc1)n1c(=O)oc2cc(Cl)ccc21 | -0.599% (inactive)
Cc1ccccc1NC(=O)CSc1nnc(-c2ccc([N+](=O)[O-])cc2)n1C | 0.454% (inactive)
C[C@H]1CN([C@@H](C)CO)C(=O)c2cc(NS(=O)(=O)c3ccc(Cl)cc3)ccc2O[C@H]1CN(C)Cc1ccc(Oc2ccccc2)cc1 | 0.482% (inactive)
O=C1Cc2ccc(F)cc2CC1C1=Cc2ccc(F)cc2CC1 (stereo not given) | -8.11% (inactive)
Cc1ccc([N+](=O)[O-])cc1N(CC(=O)Nc1ccc(Cl)c(C(F)(F)F)c1)S(C)(=O)=O | 3.56% (inactive)
N/C(CSc1nc2ccccc2s1)=N\O | -0.165% (inactive)
C[C@@H]1CN([C@H](C)CO)C(=O)Cc2cc(NC(=O)NC3CCCCC3)ccc2O[C@H]1CN(C)S(C)(=O)=O | 2.26% (inactive)
CC(C)(C)c1cn2c3ccccc3nc2n1CCN1CCOCC1 | -2.35% (inactive)
O=C(c1ccco1)N1CCN(CCOc2ccccc2)CC1 | 4.48% (inactive)

SMILES | activation
COc1ccc(S(=O)(=O)Nc2ccc3c(c2)CC(=O)N([C@H](C)CO)C[C@@H](C)[C@@H](CN(C)C(=O)Nc2cccc4ccccc24)O3)cc1 | 0.476% (inactive)
C[C@@H]1CCCCO[C@@H](CN(C)S(=O)(=O)c2cn(C)cn2)[C@@H](C)CN([C@H](C)CO)C(=O)c2cc(NC(=O)c3ccncc3)ccc2O1 | 3.7% (inactive)
C[C@@H]1CCCCO[C@H](CN(C)S(=O)(=O)c2cccs2)[C@@H](C)CN([C@H](C)CO)C(=O)c2cc(NC(=O)Nc3ccccc3)ccc2O1 | -1.94% (inactive)
COc1ccc(NC(=O)Nc2ccc3c(c2)CC(=O)N([C@@H](C)CO)C[C@H](C)[C@@H](CN(C)Cc2ccc4c(c2)OCO4)O3)cc1 | 0.816% (inactive)
COc1ccc(S(=O)(=O)Nc2ccc3c(c2)C(=O)N([C@H](C)CO)C[C@H](C)[C@@H](CN(C)S(C)(=O)=O)OCCCC[C@@H](C)O3)cc1 | 0.638% (inactive)
C[C@@H]1CN([C@@H](C)CO)C(=O)c2cc(NC(=O)Nc3ccccc3)ccc2O[C@@H]1CN(C)Cc1ccccc1 | 1.95% (inactive)
C[C@@H]1CN([C@H](C)CO)C(=O)c2cc(NS(=O)(=O)c3ccccc3)ccc2O[C@H]1CN(C)C(=O)Nc1ccc2c(c1)OCO2 | 1.11% (inactive)
COc1ccc(N(Cc2cc3ccccc3[nH]c2=O)C(=O)c2cccc(OC)c2)cc1 | 1.92% (inactive)
C[C@H]1CN([C@@H](C)CO)C(=O)c2cccc(NC(=O)c3cnccn3)c2O[C@@H]1CN(C)Cc1ccc(Oc2ccccc2)cc1 | -2.26% (inactive)
Cc1ccc(C23CC4CC(CC(CN)(C4)C2)C3)cc1C | -7.62% (inactive)
O=C(Nc1ccccc1)C(=S)Nc1ccccc1 | -0.0947% (inactive)
Cc1noc(C)c1NC(=O)N(C)C[C@@H]1Oc2ccc(NC(=O)Nc3ccc(F)cc3)cc2C(=O)N([C@H](C)CO)C[C@@H]1C | -0.0779% (inactive)
CN1CCN(S(=O)(=O)c2ccc(NC(=O)C3CC=CCC3C(=O)O)cc2)CC1 (stereo not given) | 1.99% (inactive)
Cc1cc(C)c(NC(=O)CSc2nnc(-c3ccccc3)n2-c2ccc(F)cc2)c(C)c1 | 1.56% (inactive)
COc1ccc(NC(=O)c2ccc(OCC(=O)Nc3ccccc3F)cc2)cc1Cl | 0.553% (inactive)
COc1ccc(NC(=O)N(C)C[C@@H]2Oc3ccc(NC(=O)Nc4ccccc4)cc3CC(=O)N([C@H](C)CO)C[C@@H]2C)cc1 | -0.196% (inactive)
CCOC(=O)CCSc1nnc2c3ccccc3n(C)c2n1 | -0.845% (inactive)
Cc1noc(C)c1NC(=O)Nc1ccc2c(c1)C(=O)N([C@H](C)CO)C[C@@H](C)[C@@H](CN(C)C(=O)NC(C)C)O2 | 0.338% (inactive)
O=C(CSc1nnc(-c2ccccc2)n1-c1ccc(Cl)cc1)Nc1ccc(Cl)cc1 | -11.8% (inactive)
CCc1cc(C)cc(OCC(O)Cn2cnc3ccccc32)c1 (stereo not given) | -5.01% (inactive)
CN1CCN(C(=O)CCc2nc(-c3ccc(Cl)cc3)no2)CC1 | -0.127% (inactive)
O=C(CSc1nnc2ccc3ccccc3n12)Nc1ccc2c(c1)OCCO2 | 0.368% (inactive)
c1ccc(Nc2ncnc3sc(-c4ccccc4)cc23)cc1 | -0.968% (inactive)
CCCC(=O)Nc1ncnc2c1ncn2[C@@H]1O[C@@H]2OP(=O)(O)OC[C@H]2[C@H]1OC(=O)CCC | 4.46% (inactive)

SMILES | activation
CCOc1ccc2nc(Nc3nc(C)c(Cc4ccc(C)cc4)c(=O)[nH]3)nc(C)c2c1 | -0.875% (inactive)
COc1ccc(C(=O)CSc2nnc(-c3cccc(C)c3)n2-c2ccccc2)cc1 | 1.1% (inactive)
Cc1ccc(S(=O)(=O)N(C)C[C@@H]2Oc3c(NC(=O)C4CC4)cccc3C(=O)N([C@H](C)CO)C[C@H]2C)cc1 | 1.35% (inactive)
O=C(Nc1cccs1)N1CCN(C(=O)C2CCCO2)CC1 (stereo not given) | -0.0221% (inactive)
Cc1ccc(NC(=O)CSc2nnc(C)n2-c2ccc(F)cc2)cc1Cl | 0.0225% (inactive)
COc1ccc(S(=O)(=O)Nc2cccc3c2O[C@@H](CN(C)C(=O)Nc2ccccc2)[C@@H](C)CN([C@@H](C)CO)C3=O)cc1 | -2.12% (inactive)
C[C@@H]1CN([C@@H](C)CO)C(=O)c2cc(NS(C)(=O)=O)ccc2O[C@@H]1CN(C)C(=O)Nc1ccc(F)cc1 | 2.2% (inactive)
O=C1c2ccccc2S(=O)c2ccccc2S(=O)(=O)N1Cc1ccccc1 (stereo not given) | -5.99% (inactive)
Cc1ccc(Cl)cc1NC(=O)CN(c1cccc(Cl)c1C)S(C)(=O)=O | -5.55% (inactive)
CS(=O)(=O)N(CC(=O)Nc1ccc2ccccc2c1)c1cc(Cl)c(Cl)cc1Cl | 1.79% (inactive)
COc1ccc(S(=O)(=O)N(C)C[C@H]2Oc3ccc(NS(=O)(=O)c4ccc(F)cc4)cc3C(=O)N([C@H](C)CO)C[C@H]2C)cc1 | 1.51% (inactive)
COc1ccc(NC(=O)Nc2ccc3c(c2)C(=O)N([C@H](C)CO)C[C@@H](C)[C@H](CN(C)Cc2ccccc2)O3)cc1 | -0.421% (inactive)
C[C@H]1CN([C@@H](C)CO)C(=O)c2cc(NS(C)(=O)=O)ccc2O[C@H]1CN(C)C(=O)Nc1ccc(C(F)(F)F)cc1 | 0.226% (inactive)
O=C(NCc1ccccn1)C1CC(c2cccc(Br)c2)=NO1 (stereo not given) | 1.86% (inactive)
C[C@H](CO)N1C[C@H](C)[C@@H](CN(C)S(C)(=O)=O)Oc2c(NC(=O)c3ccc(-c4nccs4)cc3)cccc2C1=O | 0.392% (inactive)
COc1ccc(C(=O)CSc2nc3ccc(OC)cc3[nH]2)cc1 | 0.352% (inactive)
Cc1noc(C)c1NC(=O)Nc1ccc2c(c1)C(=O)N([C@@H](C)CO)C[C@H](C)[C@H](CN(C)CC1CCCCC1)O2 | 1.03% (inactive)
C[C@@H]1CN([C@H](C)CO)C(=O)Cc2cc(NS(=O)(=O)c3ccc(F)cc3)ccc2O[C@H]1CN(C)C | 2.25% (inactive)
CS(=O)(=O)N(CC(=O)Nc1cc(Cl)ccc1Cl)c1ccc(Oc2ccccc2)cc1 | 0.0184% (inactive)
Cc1ccc(S(=O)(=O)Nc2ccc3c(c2)C(=O)N([C@H](C)CO)C[C@H](C)[C@H](CN(C)Cc2ccc(C(=O)Nc4ccccc4N)cc2)OCCCC[C@@H](C)O3)cc1 | -0.831% (inactive)
O=C(Nc1ccccc1Cl)c1ccccc1S(=O)(=O)c1ccccc1[N+](=O)[O-] | 1.95% (inactive)
CS(=O)(=NS(=O)(=O)c1ccc(OC(F)(F)F)cc1)c1ccc(Cl)cc1 (stereo not given) | 0.43% (inactive)
